Screening data (PubChem)
This is one part of a sample in which hits are shown more often than they occur.
IDE exosite FP: insulin-degrading enzyme (human) exo-site inhibition. purified IDE, FL-6b probe fluorescence polarization; stronger effect = lower value. 17,000 compounds, 6.3% hits. z-score at 20 µM;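 active = z-score of -3 or lower, meaning strong loss of probe binding signal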;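 also: His-tagged human IDE residues 42-1019 made in E. coli with 30 nM FL-6b probe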
Starred values were filed as active, the others as inactive; ! = not active in a repeat.

Screening CO[C@H]1CC[C@@H]2CCOc3c(C#N)cccc3C(=O)N(C)CC3(CCCCC3)CC(=O)N(C)C[C@H]1O2 returned IDE exosite FP -0.053.
Screening O=C(c1cnccn1)N1CC(=O)N2[C@H](C1)[C@H](c1ccc(-c3ccc(F)cc3)cc1)[C@@H]2CO returned IDE exosite FP 5.7.
Screening Cc1cccc(-c2ccc([C@@H]3[C@@H](CO)N4CCCCN(S(=O)(=O)c5ccccc5F)C[C@H]34)cc2)c1 returned IDE exosite FP 0.5.
For CN1C(=O)c2cc(NS(C)(=O)=O)ccc2OC[C@@H]2O[C@H](CC(=O)N3CCOCC3)CC[C@@H]21 the results were IDE exosite FP -1.5.
`O=C(c1cnccn1)N1CC(=O)N2[C@H](C1)[C@H](c1ccc(-c3ccccc3)cc1)[C@@H]2CO` gave IDE exosite FP 0.43.
`COc1ccc(NC(=O)N2CC(=O)N3[C@@H](CO)[C@H](c4ccc(/C=C/c5ccccc5)cc4)[C@@H]3C2)cc1` gave IDE exosite FP 2.6.
Screening COCC(=O)Nc1ccc2c(c1)C(=O)N(C)[C@H]1CC[C@H](CC(=O)NCCCN(C)C)O[C@H]1CO2 returned IDE exosite FP 0.62.
`CCCNC(=O)Nc1ccc2c(c1)OC[C@@H](C)N(S(C)(=O)=O)C[C@@H](C)[C@H](OC)CN(C)C2=O` gave IDE exosite FP 1.8.
`COc1cccc(-c2ccc([C@H]3[C@H](CO)N4C(=O)CN(C(=O)NC(C)C)C[C@@H]34)cc2)c1` gave IDE exosite FP -6.9*.
Screening COc1ccccc1C#Cc1ccc([C@@H]2[C@@H](C#N)N(C(=O)C3CCCCC3)[C@@H]2CO)cc1 returned IDE exosite FP -8.6*.
Screening COc1cccc(C#Cc2ccc([C@@H]3[C@H](CO)N4C(=O)CN(C(=O)c5ccncc5)C[C@@H]34)cc2)c1 returned IDE exosite FP -5.1*.
Screening O=C(Nc1ccc(F)cc1)N1C[C@@H]2N[C@H](C1)C2c1ccc(-c2cccnc2)cc1 (stereo not given in full) returned IDE exosite FP 2.3.
For Cc1ccccc1-c1ccc(C2[C@@H]3CN(Cc4cocn4)C[C@H]2N3)cc1 (stereo not given in full) the results were IDE exosite FP -3*!.
`Cn1cnc(S(=O)(=O)N2CCCCN3[C@H](CO)[C@@H](c4ccc(-c5ccccc5)cc4)[C@@H]3C2)c1` gave IDE exosite FP -9.4*.
CN1C(=O)c2cc(NC(=O)c3cnccn3)ccc2OC[C@@H]2O[C@H](CC(=O)NCC3CCCCC3)CC[C@H]21 was read as IDE exosite FP -0.18.
O=C(c1cccnc1)N1CCCCN2[C@@H](CO)[C@H](c3ccc(C#Cc4ccccn4)cc3)[C@@H]2C1 was read as IDE exosite FP -7.7*.
`CO[C@H]1CN(C)C(=O)c2cc(NC(=O)NC(C)C)ccc2OC[C@H](C)N(Cc2ccccc2)C[C@@H]1C` gave IDE exosite FP -1.1.
Screening O=C(Nc1cccc(F)c1)N1CCCCN2[C@H](C1)[C@H](c1ccc(-c3ccncc3)cc1)[C@@H]2CO returned IDE exosite FP 1.4.
CCc1cnc(N2[C@H](C#N)[C@H](c3ccccc3)[C@H]2CO)s1 was read as IDE exosite FP -2.6.
`OC[C@@H]1[C@@H](c2ccc(/C=C/c3ccccc3)cc2)[C@H]2CN(Cc3cccnc3)CCCCN12` gave IDE exosite FP -5.2*.
C[C@H](CO)N1C[C@H](C)[C@H](CN(C)S(C)(=O)=O)Oc2ccc(NC(=O)Nc3ccc(F)cc3)cc2CC1=O was read as IDE exosite FP 0.39.
Screening CO[C@H]1CN(C)C(=O)c2ccc(NS(C)(=O)=O)cc2OC[C@@H](C)N(CC2CC2)C[C@@H]1C returned IDE exosite FP 1.3.
Screening CCC(=O)N1CCCCN2[C@H](CO)[C@@H](c3ccc(-c4ccc(F)cc4)cc3)[C@H]2C1 returned IDE exosite FP 1.4.
O=C(c1cccnc1)N1CC2(C1)[C@@H](c1ccccc1)[C@@H](CO)N2Cc1ccc(Cl)cc1 was read as IDE exosite FP -0.95.
For C[C@@H]1CCCCO[C@H](CN(C)C(=O)Nc2cccc3ccccc23)[C@H](C)CN([C@@H](C)CO)C(=O)c2cc(NC(=O)CCC(F)(F)F)ccc2O1 the results were IDE exosite FP -0.17.
Screening OC[C@@H]1[C@H](c2ccc(C#CC3(O)CCCC3)cc2)[C@@H]2CN(Cc3cncnc3)CCCCN12 returned IDE exosite FP -1.3.
`CCCNC(=O)N1[C@H](C#N)[C@@H](c2ccccc2-c2ccc(F)cc2)[C@@H]1CO` gave IDE exosite FP 0.33.
COc1ccccc1NC(=O)N1C[C@@H]2N[C@H](C1)C2c1ccc(-c2cccc(C#N)c2)cc1 (stereo not given in full) was read as IDE exosite FP 1.4.
For N#C[C@H]1N[C@@H](CO)[C@H]1c1ccc(C#Cc2ccccc2F)cc1 the results were IDE exosite FP -4*.
OC[C@@H]1[C@H](c2ccccc2)[C@@H](CNCC2CCC2)N1CC1CC1 was read as IDE exosite FP 1.5.
Screening COc1ccc(-c2ccc([C@H]3[C@@H](CO)N4C(=O)CN(C(=O)C5CCCC5)C[C@H]34)cc2)cc1 returned IDE exosite FP -7.7*.
For CCC(=O)N(CC1CCC1)C[C@@H]1[C@@H](c2ccccc2)[C@H](CO)N1C(C)=O the results were IDE exosite FP 0.77.
Cc1ccc(-c2ccccc2[C@@H]2[C@H](C#N)N(C(=O)c3cccc(F)c3)[C@H]2CO)cc1 was read as IDE exosite FP 0.43.
Screening N#C[C@@H]1[C@H](c2ccccc2-c2cccc(F)c2)[C@H](CO)N1S(=O)(=O)c1cccc(F)c1 returned IDE exosite FP 0.92.
Screening CC(=O)N1CCCCN2[C@@H](CO)[C@@H](c3ccc(-c4ccc(F)cc4)cc3)[C@@H]2C1 returned IDE exosite FP 1.5.
O=C(CN1CCOCC1)N1CCCCN2[C@@H](CO)[C@@H](c3ccc(-c4ccccc4F)cc3)[C@@H]2C1 was read as IDE exosite FP -5.1*.
CC(C)N(C[C@H]1N[C@H](CO)[C@H]1c1ccccc1)S(=O)(=O)c1ccccc1 was read as IDE exosite FP 0.38.
Screening Cc1cccc(-c2ccc([C@@H]3[C@H]4CN(C(=O)c5ccncc5)CCCCN4[C@H]3CO)cc2)c1 returned IDE exosite FP -17*.
Screening N#C[C@@H]1[C@H](c2ccccc2)[C@H](CO)N1S(=O)(=O)c1cccc(F)c1 returned IDE exosite FP -0.31.
Screening O=C(C[C@H]1CC[C@@H]2[C@H](COC[C@@H](O)CN2Cc2ccc(C(F)(F)F)cc2)O1)N1CCc2ccccc2C1 returned IDE exosite FP 0.79.
`COc1ccccc1CN1[C@H](CO)[C@@H]2c3ccccc3N(C(=O)c3cccnc3)C[C@@H]21` gave IDE exosite FP -0.23.
For C/C=C/c1ccc([C@@H]2[C@@H](CO)N3C(=O)CN(C(=O)c4cnccn4)C[C@@H]23)cc1 the results were IDE exosite FP 1.2.
O=C(Nc1ccc(C(F)(F)F)cc1)N1[C@@H]2CNC[C@H]1C2c1ccc(-c2ccccc2)cc1 (stereo not given in full) was read as IDE exosite FP 4.2.
Screening C/C=C/c1ccc([C@H]2[C@@H](C#N)N(C(=O)NC3CCCC3)[C@@H]2CO)cc1 returned IDE exosite FP 1.3.
Screening CN1C(=O)c2cc(NS(C)(=O)=O)ccc2OC[C@@H]2O[C@H](CC(=O)NCc3ccccc3)CC[C@@H]21 returned IDE exosite FP -2.5.
COc1ccc(-c2ccc3n(c2=O)C[C@H]2[C@H](CO)[C@@H](C(=O)NCC4CC4)N(C(=O)NC(C)C)[C@@H]32)cc1 was read as IDE exosite FP 0.45.
Screening O=C(C[C@H]1CC[C@@H]2[C@H](COC[C@@H](O)CN2C(=O)c2ccccc2F)O1)NCc1ccc(Cl)c(Cl)c1 returned IDE exosite FP -0.079.
